Compounds with a hit are over-represented: about 6.5% of the library has one in this group of screens.
Lassa entry inh = blocks Lassa virus binding to or entry into cells; Lassa virus pseudotype entry inhibition, cell reporter; Potency, µM (series often up to 37.9 µM), for the others: top-dose activity change, negative = inhibition, actives largely listed as inhibitors; 1.2% of 300,000 active; AID 540256; calls by dose curve; tested in HEK293 cells; further: potency means the concentration at half of the fitted maximal effect; nearly all actives have a fitted effect of over 50% in size
MARV entry inh = blocks Marburg virus binding to or entry into cells; 1.8% of 300,000 active; Potency, µM (doses to about 37.8 µM), for inactives: at the highest dose activity change, negative = inhibition, hits mostly inhibitors; Marburg virus pseudotyped entry inhibition, cell reporter; calls by dose curve; tested in HEK293 cells; further: potency means the concentration at half of the fitted maximal effect
HCMV inh = blocks human cytomegalovirus replication; HFF cells, HCMV-luciferase reporter, 72 h; hits give low values; activity change, negative = inhibition, % at 57.5 µM; 4.5% of 410,000 active; in the data active means activity change below about -60%; inconclusive means no clear call, values can overlap the other calls; inactive means above about -39%
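Human foreskin fibroblasts infected with luciferase-reporter HCMV at MOI 1 PFU/cell, compounds at two doses. Luciferase measured 72 h post infection; normalized to buffer-only basal and Salinomycin (10uM) controls.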
Vaccinia Venus = inhibitors of vaccinia virus (Venus reporter); 0.46% of 330,000 active; AID 720580; Vaccinia virus Venus reporter expression, fluorescence; Potency, µM (highest dose often 36.5 µM), for the others: top-dose activity change, negative = inhibition, hits mostly inhibitors; calls by dose curve; tested in A549 cells; further: potency means the concentration at half of the fitted maximal effect; nearly all actives have a fitted effect of over 30% in size
Vaccinia mCherry = inhibitors of vaccinia virus infection (mCherry reporter signal); Vaccinia virus mCherry reporter infection, fluorescence; Potency, µM (doses to about 36.5 µM), for inactives: at the highest dose activity change, negative = inhibition, hits mostly inhibitors; 0.63% of 310,000 active; calls by dose curve; tested in A549 cells; further: potency means the concentration at half of the fitted maximal effect; nearly all actives have a fitted effect of over 35% in size
FMDV antiviral = foot and mouth disease virus antiviral activity | FMDV antiviral cell-based qHTS | Potency, µM (doses to about 57.9 µM), inactives show at the top dose activity change, negative = inhibition, hits mostly inhibitors | 1.2% of 410,000 active | AID 1159524; calls by dose curve; tested in HEK293T cells; further: read-out not given here; potency means the concentration at half of the fitted maximal effect; nearly all actives have a fitted effect of over 45% in size
The depositor's hits bear a star; i = inactive; ? = inconclusive; . = no result given; + = active, no number; ! = not confirmed by another sample; [ ] = another dose, or the depositor's remark. On the % scale 0 is the no-effect control and ±100 the full control effect.

SMILES | Lassa entry inh | MARV entry inh | HCMV inh | Vaccinia Venus | Vaccinia mCherry | FMDV antiviral
NC(=S)n1[nH]c(-c2ccc([N+](=O)[O-])cc2)c(N=Nc2ccccc2[N+](=O)[O-])c1=O | . | . | -39 | . | . | -15%
Cc1cc(-c2ccc(N=Nc3ccc4c(S(=O)(=O)O)cc(S(=O)(=O)O)c(N)c4c3O)c(C)c2)ccc1N=Nc1ccc2c(S(=O)(=O)O)cc(S(=O)(=O)O)c(N)c2c1O | ? | ? | . | . | . | 32µM*
c1ccc(C(NCCNC(c2ccccc2)c2ccccc2)c2ccccc2)cc1 | ? | 8.2µM* | -7 | . | . | -17%
Cc1ccc(C(=O)COC(=O)c2cccs2)cc1 | -17% | ? | 36 | . | . | 22µM*
CCOc1cc(/C=C2\COc3ccccc3C2=O)ccc1OCC(=O)N(C)C | ? | ? | 47 | -27% | -4% | 28µM*
C[C@@H]1CN([C@@H](C)CO)C(=O)CCCn2cc(nn2)CO[C@H]1CN(C)C(=O)C1CCCCC1 | . | . | -31 | . | . | .
N#Cc1cccc(-c2cncnc2NCc2cccs2)c1 | . | . | . | . | . | -13%
Oc1ccc(Cl)c2cccnc12 | -17% | -17% | -27 | -28% | ? | 0%
COc1ccc(N2CCc3c(C)nc4c(OC)cc(OC)cc4c32)cc1 | ? | ? | -108* | ? | ? | ?
Cc1cccc(NC(=O)CSc2nnc(CNC(=O)c3ccc(S(=O)(=O)N(C)C)cc3)n2-c2ccccc2)c1 | ? | ? | 2 | -10% | -25% | 6%
O=C(O)CSc1nc2ccc(NC(=O)COc3ccc(Cl)cc3)cc2s1 | 1%[46.1 µM] | 4%[46.1 µM] | 50 | -6%[7.34 µM] | -10%[7.34 µM] | -3%
CC(=O)OCON[N+]([O-])=NC(C)C | . | . | . | -17% | -11% | .
CCOc1ccc(CS[C@@H](CC(=O)O)C(=O)O)cc1 | . | 8% | . | . | . | .
CC[C@@H](C)[C@@H](C(=O)N1CCN(C(=O)OC(C)(C)C)CC1)n1cc(CCCCNC(=O)OC(C)(C)C)nn1 | . | . | -27 | -3% | -2% | 13µM*
CC(C)(C)c1ccc(O)c(N=Cc2c(O)ccc3ccccc23)c1 | ? | ? | -92* | -26% | ? | -24%
COc1cccc(CNC(=O)[C@H]2CCCN2C(=O)[C@H]2CCCN2C(=O)c2ccc(C)c(C)c2)c1 | . | . | -27 | . | . | .
CC(C)(C)c1ccc2c(c1)C(=O)c1ccccc1C2=O | 8.9µM* | ? | -20 | -19% | -8% | 6%
O=C(Nc1ccc(Cl)cc1)c1cnn2c1NC(c1ccccc1)=CC2c1ccccc1 (stereo not given) | 16%[46.1 µM] | . | -102* | -19% | -26% | -8%
COc1cccc(CNC(=O)C(NS(=O)(=O)c2ccc3c(c2)CCN3C(C)=O)C(C)C)c1 (stereo not given) | 4%[46.1 µM] | ? | +! | -18% | -9% | 9%
Cc1ccc(S(=O)(=O)N(C)Cc2ccc(C(=O)N/N=C/c3ccc(OC(F)F)cc3OC(F)F)cc2)cc1 | ? | ? | ? | -23% | -13% | 6.3µM*
CC1CC(C)(O)CC(C(O)CC2CC(=O)NC(=O)C2)C1=O (stereo not given) | 0.4µM* | 0.1µM* | -75* | 35µM* | ? | ?
Cn1c(CN2CCCCC2)nc2cc(NC(=O)c3ccc(F)cc3)ccc21 | ? | ? | -62* | . | . | ?
Cc1cc(C(=O)O/N=C(\N)c2ccc(C(C)(C)C)cc2)no1 | . | . | -69* | . | . | 27%
Cc1cccc(C)c1NC(=O)c1sc(-n2nc(C)c(Cc3ccccc3)c2C)nc1C | -1%[46.1 µM] | -8%[46.1 µM] | 0 | -19% | -21% | -25%
CCCCNc1c(-c2ccc(OC)c(SC3CCCCC3)c2)nc2cnccn12 | . | . | . | ? | ? | 0%
SMILES | Lassa entry inh | MARV entry inh | HCMV inh | Vaccinia Venus | Vaccinia mCherry | FMDV antiviral
O=C(Nc1ccc2c(c1)CCCN2C(=O)c1cccs1)c1c(F)cccc1F | ? | . | -75* | -5% | 1% | ?
Cc1cccc2c(Nc3ccc4c(c3)OCO4)nc(CN3CCC(N4CCCCC4)CC3)nc12 | . | . | . | -12% | i | -12%
O=C(CSc1ncnc2c1nnn2Cc1ccc(F)cc1)NCC1CCCO1 (stereo not given) | . | . | 26 | . | . | 35µM*
CSCCNCc1c(C(=O)N2CCOCC2)nc2c(C)cccn12 | 11% | 4%[46.1 µM] | -4 | -6% | -13% | -15%
[Hg+][c]1ccccc1 | . | . | . | 2µM* | 2µM* | .
Cn1c(CCNC(=O)C2CC23CCN(C(=O)C2=CCCC2)CC3)nc2ccccc21 (stereo not given) | . | . | . | 0% | -5% | -1%
O=C(NCc1ccc(Cl)cc1)C(=O)NCC(c1ccc2c(c1)OCO2)N1CCOCC1 (stereo not given) | 0%[46.1 µM] | . | 72 | -14% | -6% | -13%
CN(C)c1ccc(/C=N/NC(=S)NCc2ccccc2)cc1 | 0.28µM* | -1% | -19 | -11% | -3% | 21%
COc1ccc(C2C(C#N)=C(N)Oc3c2sc2nc(C)cc(C)c32)cc1 (stereo not given) | ? | ? | -68* | -13% | -24% | 40µM*
CC(C)(C)c1ccc(CC(=O)N2CCC2(C)C(=O)Nc2ccc3[nH]ncc3c2)cc1 (stereo not given) | . | . | -86* | -25% | ? | -17%
CC(=O)NS(=O)(=O)c1ccc(NC(=O)C(Sc2ccccc2)c2ccccc2)cc1 (stereo not given) | -2% | 11% | 10 | 1% | . | -22%
Cn1c(=O)c2[nH]c(CCCCc3nc4ccccc4[nH]3)nc2n(C)c1=O | 0% | 0% | -15 | -7% | i | -8%
Cc1nc2sc(C(=O)O)c(N)c2c2c1COC(C)(C)C2 | 4% | 0% | -6 | -7% | -16% | -2%
COc1ccc(/C=C/c2cc(C(F)(F)F)[nH]c(=O)n2)cc1OC | ? | 10%[46.1 µM] | -95* | ? | ? | ?
Fc1ccc2cc(C3=CCCCC3)ncc2c1 | . | . | -95* | . | . | .
COc1ccc(N2CCN(c3nc4c(c(=O)n(C)c(=O)n4C)n3Cc3ccccc3)CC2)cc1 | 8.9µM* | 10µM* | 4 | ? | -15%[1.46 µM] | -28%
Cc1ccc2nc(-c3ccccc3C)c(CN(CC3CCCO3)C(=O)c3cccs3)cc2c1 (stereo not given) | . | . | . | -9% | -3% | -5%
Cc1c(C(=O)NCCCN2CCCC2=O)cnn1-c1ncc2c(n1)-c1ccccc1CC2 | . | . | . | -25% | ? | 29%
O[C@]1(c2ccc(F)cc2)CCNC1 | . | -7% | . | . | . | .
CCO[C@H](c1cc(OC)cc([N+](=O)[O-])c1OC)[C@H](C)/C=C\CC(=O)OC | . | 1%[14.2 µM] | . | . | . | .
CCOC(=O)c1c(NC(=O)CSc2nc3ccccc3s2)sc(C(C)=O)c1C | ? | ? | 64 | -11% | i | .
O=C(NN=Cc1c(O)ccc2ccccc12)c1ccc2c(c1)OCO2 | . | . | -102* | . | . | 20%
CC(=O)c1ccc(Cc2ccc(C(C)=O)cc2)cc1 | -17% | 30%[46.1 µM] | -88* | 3% | -3% | -9%
c1ccc2c(c1)nc(Nc1ccc3c(c1)OCO3)c1nnnn12 | -3% | 4% | -78* | -4% | . | -21%
C[C@H]1OC(=O)CC[C@@H]2[C@]1(C)CCC1[C@@]2(C)CC[C@@]2(C)C3CC(C)(C)CC[C@]3(CO)CC[C@]12C (stereo not given in full) | . | . | . | . | . | -13%

Bioassay records: PubChem, National Center for Advancing Translational Sciences (NCATS)
